According to PubChem BioAssay AID1159580 (chemical genetic matrix, 2015):
“And” between values parts separate entries of the source, which are not always exact repeats. Equal values may be shown once. The whole screen tested about 5,500 compounds, of which about 2,000 (36%) were called active. Not shown: some 18% with an inconclusive outcome. Rule as the data show it: active = normalized growth mostly below about 0.91 (no sharp cut-off); inconclusive = no clear call, values can overlap the other calls; inactive = mostly above about 0.92. This is one part of the list.

Assay: chemical genetic growth profiling, strain panel (AID 1159580);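 also: tested at 20 µM; growth read once vehicle control cultures reached saturation at 30 °C; 1 = growth at the plate median or of vehicle wells; lower values mean less growth of the strain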
Details: S. cerevisiae deletion strains, growth OD
[1] = locus YMR307W, strain GAS1, active compounds read low
[2] = locus YPL055C, strain LGE1, active compounds read low

Measured: normalized growth

CC(N)Cc1c[nH]c2ccc(O)cc12 (centres undefined)
inactive: locus YAL013W, strain DEP1, active compounds read low 1.02 | locus YAL040C, strain CLN3, active compounds read low 1 | locus YCL061C, strain MRC1 (second series), active compounds read low 1 | locus YDR363W, strain ESC2, active compounds read low 1.03 | locus YER002W, strain NOP16, active compounds read low 1 | [1] 1 | locus YNL153C, strain GIM3, active compounds read low 1.01 | locus YNL175C, strain NOP13, active compounds read low 1.01 | locus YNL197C, strain WHI3, active compounds read low 1.04 | locus YNL224C, strain SQS1, active compounds read low 1.02 | locus YOR083W, strain WHI5 (second series), active compounds read low 1.01 | [2] 1.01

CC[C@@H](CO)NCCN[C@@H](CC)CO
inactive: locus YAL021C, strain ccr4, active compounds read low 1.01 | locus YAL026C, strain drs2, active compounds read low 1 | locus YAL030W, strain snc1, active compounds read low 1.01 | locus YBL061C, strain skt5, active compounds read low 1.02 | locus YBR009C, strain hhf1, active compounds read low 1 | locus YBR021W, strain FUR4, active compounds read low 1.02 | locus YBR023C, strain chs3, active compounds read low 1.04 | locus YBR171W, strain sec66, active compounds read low 1.02 | locus YBR229C, strain ROT2, active compounds read low 1.01 | locus YBR231C, strain swc5, active compounds read low 0.968 | locus YBR279W, strain paf1, active compounds read low 1.02 | locus YCL011C, strain gbp2, active compounds read low 1.03 | locus YCL016C, strain dcc1, active compounds read low 1.04 | locus YCL029C, strain bik1, active compounds read low 1 | locus YCL061C, strain MRC1, active compounds read low 1.03 | locus YCL069W, strain vba3, active compounds read low 1 | locus YCR088W, strain abp1, active compounds read low 1.01 | locus YDL005C, strain med2, active compounds read low 1 | locus YDL035C, strain GPR1, active compounds read low 1.02 | locus YDL040C, strain nat1, active compounds read low 1 | locus YDL074C, strain BRE1, active compounds read low 1.04 | locus YDL101C, strain DUN1, active compounds read low 1.02 | locus YDL134C, strain PPH21, active compounds read low 1.02 | locus YDL185W, strain tfp1, active compounds read low 1 | locus YDL192W, strain arf1, active compounds read low 1 | locus YDR001C, strain nth1, active compounds read low 1.01 | locus YDR069C, strain doa4, active compounds read low 0.996 | locus YDR101C, strain arx1, active compounds read low 0.987 | locus YDR137W, strain rgp1, active compounds read low 1.01 | locus YDR150W, strain NUM1, active compounds read low 1 | locus YDR159W, strain sac3, active compounds read low 0.959 | locus YDR162C, strain NBP2, active compounds read low 1.01 | locus YDR195W, strain ref2 0.964 | locus YDR297W, strain sur2, active compounds read low 1.02 | locus YDR318W, strain mcm21, active compounds read low 1.01 | locus YDR334W, strain swr1, active compounds read low 1.01 | locus YDR335W, strain msn5, active compounds read low 1.01 | locus YDR388W, active compounds read low 1 | locus YDR392W, strain spt3, active compounds read low 0.985 | locus YDR502C, strain sam2, active compounds read low 1.03 | locus YEL003W, strain gim4, active compounds read low 0.999 | locus YEL037C, strain rad23, active compounds read low 1.01 | locus YEL061C, strain CIN8 (second series), active compounds read low 1.01 | locus YEL061C, strain CIN8, active compounds read low 1.01 | locus YER015W, strain faa2, active compounds read low 1.01 | locus YER016W, strain bim1, active compounds read low 0.985 | locus YER110C, active compounds read low 1.01 | locus YER111C, strain swi4, active compounds read low 1.01 | locus YER155C, strain BEM2 (second series), active compounds read low 0.999 | locus YER155C, strain BEM2, active compounds read low 1.01 | locus YER167W, strain BCK2, active compounds read low 1.01 | locus YFR010W, strain ubp6, active compounds read low 1 | locus YGL078C, strain dbp3, active compounds read low 1 | locus YGL086W, strain mad1, active compounds read low 0.988 | locus YGL167C, strain pmr1, active compounds read low 1.01 | locus YGL173C, strain kem1, active compounds read low 1.01 | locus YGL227W, strain vid30, active compounds read low 1.02 | locus YGL240W, strain doc1, active compounds read low 0.995 | locus YGL248W, strain PDE1, active compounds read low 1.02 | locus YGL253W, strain hxk2, active compounds read low 0.999 | locus YGR078C, strain PAC10, active compounds read low 1.01 | locus YGR135W, strain pre9, active compounds read low 1.04 | locus YGR229C, strain SMI1, active compounds read low 1.02 | locus YGR252W, strain gcn5, active compounds read low 1.04 | locus YHR013C, strain ard1, active compounds read low 1.04 | locus YHR027C, strain rpn1, active compounds read low 1 | locus YHR030C, strain SLT2, active compounds read low 1 and 1.04 | locus YHR079C, strain IRE1 (second series), active compounds read low 0.987 | locus YHR079C, strain IRE1, active compounds read low 1.04 | locus YHR094C, strain hxt1, active compounds read low 1.01 | locus YHR129C, strain ARP1, active compounds read low 1.02 | locus YHR142W, strain chs7, active compounds read low 1.02 | locus YHR200W, strain rpn10, active compounds read low 1 | locus YIL066C, strain RNR3, active compounds read low 1.01 | locus YIL073C, strain SPO22, active compounds read low 1.02 | locus YIL125W, strain kgd1, active compounds read low 1 | locus YIR030C, strain dcg1, active compounds read low 1 | locus YJL092W, strain hpr5, active compounds read low 1.02 | locus YJL095W, strain BCK1 (second series), active compounds read low 1.02 | locus YJL095W, strain BCK1, active compounds read low 1.03 and 1.02 | locus YJL115W, strain asf1, active compounds read low 1.01 | locus YJL129C, strain trk1, active compounds read low 1.02 | locus YJL134W, strain LCB3, active compounds read low 1.02 | locus YJL154C, strain vps35, active compounds read low 1 | locus YJL164C, strain tpk1, active compounds read low 1.02 | locus YJL166W, strain qcr8, active compounds read low 1.05 | locus YJL168C, strain set2, active compounds read low 1.03 | locus YJL187C, strain SWE1 (second series), active compounds read low 1.01 | locus YJL187C, strain SWE1, active compounds read low 1 | locus YJR043C, strain POL32, active compounds read low 1.01 | locus YJR066W, strain TOR1, active compounds read low 0.909 | locus YKL009W, strain mrt4, active compounds read low 0.996 | locus YKL068W, active compounds read low 0.994 | locus YKL085W, strain MDH1 (second series), active compounds read low 1 | locus YKL085W, strain MDH1, active compounds read low 1 | locus YKL160W, strain elf1, active compounds read low 1.05 | locus YKR001C, strain vps1, active compounds read low 0.991 | locus YKR026C, strain gcn3, active compounds read low 1.01 | locus YKR091W, strain srl3, active compounds read low 1.01 | locus YLL001W, strain dnm1, active compounds read low 1.05 | locus YLL026W, active compounds read low 1.01 | locus YLL041C, strain sdh2, active compounds read low 1 | locus YLR027C, strain aat2, active compounds read low 0.992 | locus YLR039C, strain RIC1, active compounds read low 1.1 | locus YLR058C, strain SHM2, active compounds read low 1.02 | locus YLR102C, strain apc9, active compounds read low 1 | locus YLR113W, strain HOG1, active compounds read low 1.1 | locus YLR221C, strain rsa3, active compounds read low 1.05 | locus YLR258W, strain gsy2, active compounds read low 1.02 | locus YLR262C, strain YPT6 (second series), active compounds read low 1.03 | locus YLR262C, strain YPT6, active compounds read low 1.05 | locus YLR268W, strain sec22, active compounds read low 0.988 | locus YLR320W, strain mms22, active compounds read low 1.07 | locus YLR330W, strain CHS5, active compounds read low 1.01 | locus YLR342W, strain FKS1 (second series), active compounds read low 1.05 | locus YLR342W, strain FKS1, active compounds read low 1.02 | locus YLR357W, strain rsc2, active compounds read low 0.986 | locus YLR370C, strain arc18, active compounds read low 1.02 | locus YLR371W, strain rom2, active compounds read low 1.01 | locus YLR384C, strain iki3, active compounds read low 1.02 | locus YLR418C, strain cdc73, active compounds read low 1.01 | locus YML016C, strain PPZ1, active compounds read low 1.01 | locus YML032C, strain rad52, active compounds read low 1.01 | locus YML120C, strain ndi1, active compounds read low 1.03 | locus YML124C, strain tub3, active compounds read low 0.998 | locus YMR058W, strain fet3, active compounds read low 1.01 | locus YMR078C, strain ctf18, active compounds read low 1.01 | locus YMR125W, strain sto1, active compounds read low 1 | locus YMR129W, active compounds read low 1 | locus YMR205C, strain PFK2, active compounds read low 1.05 | locus YMR223W, strain ubp8, active compounds read low 1.02 | locus YMR231W, strain pep5, active compounds read low 1 | locus YMR263W, strain SAP30, active compounds read low 1.02 | [1] 1.01 | locus YNL067W, strain RPL9B, active compounds read low 1.01 | locus YNL071W, strain lat1, active compounds read low 1.02 | locus YNL183C, strain NPR1, active compounds read low 1 | locus YNL209W, strain ssb2, active compounds read low 1.02 | locus YNL233W, strain BNI4, active compounds read low 1.02 | locus YNL248C, strain rpa49, active compounds read low 0.996 | locus YNL250W, strain rad50, active compounds read low 0.992 | locus YNL271C, strain bni1, active compounds read low 0.995 | locus YNL298W, strain CLA4, active compounds read low 1.02 | locus YNL307C, strain MCK1, active compounds read low 1 | locus YNL322C, strain KRE1 (second series), active compounds read low 1.04 | locus YNL322C, strain KRE1, active compounds read low 1.01 | locus YNR049C, strain mso1, active compounds read low 1.02 | locus YNR052C, strain pop2, active compounds read low 1 | locus YOL006C, strain TOP1, active compounds read low 1.01 | locus YOL012C, strain htz1 0.915 | locus YOL147C, strain pex11, active compounds read low 0.997 | locus YOR001W, strain rrp6, active compounds read low 0.99 | locus YOR061W, strain CKA2, active compounds read low 1.01 | locus YOR069W, strain VPS5, active compounds read low 1.01 | locus YOR070C, strain gyp1, active compounds read low 1.01 | locus YOR080W, strain dia2, active compounds read low 1 | locus YOR083W, strain WHI5, active compounds read low 1.07 | locus YOR106W, strain vam3, active compounds read low 1.04 | locus YOR136W, strain idh2, active compounds read low 0.995 | locus YOR144C, strain elg1, active compounds read low 0.996 | locus YOR184W, strain ser1, active compounds read low 1.03 | locus YOR231W, strain MKK1, active compounds read low 1.07 | locus YOR265W, strain rbl2, active compounds read low 1.01 | locus YOR270C, strain vph1, active compounds read low 1.04 | locus YOR290C, strain snf2, active compounds read low 0.986 | locus YOR316C, strain cot1, active compounds read low 1 | locus YPL051W, strain arl3, active compounds read low 1 | [2] 1.03 | locus YPL078C, strain atp4, active compounds read low 1.02 | locus YPL106C, strain sse1, active compounds read low 1.03 | locus YPL240C, strain hsp82, active compounds read low 1.02 | locus YPL256C, strain CLN2, active compounds read low 1.03 | locus YPR119W, strain clb2, active compounds read low 1 | locus YPR141C, strain kar3, active compounds read low 1.01 | locus YPR163C, strain tif3, active compounds read low 0.989 | locus YPR167C, strain met16, active compounds read low 1 | strain wtn01, active compounds read low 1
